Reference: ChEMBL document CHEMBL3988442, “University of Dundee, Small-Polar-MMV Screening Library” (2021)
About 13,000 (27%) of roughly 48,000 compounds showed an effect of 50% or more. The list shows a part of the results.

Test system: Wolbachia pipientis
Test: Anti-Wolbachia Cell-Based Screen
Type: functional
Design: scale not given: in the data most compounds retested in dose-response had high values
Conditions: 5 µM

Row | Compound | Percent Effect [%]
1 | CC(C)C(NCc1ccc(Cn2cncn2)cc1)c1ccc(F)cn1 (stereo not given) | 90.96
2 | c1ccc(C2=NOC3(CCN(Cc4c[nH]c5ccccc45)CC3)C2)cc1 | 122.3
3 | CC(C#N)CN(C)Cc1c(Cl)ccc2cccnc12 (stereo not given) | 4.156
4 | CCS(=O)(=O)N1CC[C@H]2O[C@@H](c3nnc(C)o3)CC[C@H]21 | -3.387
5 | O=C(c1ccno1)N1CCO[C@]2(CCC[C@@H]2COCc2ccncc2)C1 | -0.3534
6 | Cc1ccc(CNC(=O)NC(C)CCS(C)(=O)=O)cc1F (stereo not given) | -1.224
7 | CC(=O)c1cccc(OCCCC(=O)N(C)Cc2cnn(C)c2)c1 | -7.913
8 | CCC(CC)NC(=O)Cn1cc(C(N)=O)c(-c2ccccc2)n1 | -10.51
9 | CN(CC(=O)Nc1nc2c(s1)CCC2)C(=O)c1cccs1 | 12.75
10 | CN(C)S(=O)(=O)NCc1cccnc1Oc1ccccc1F | -2.54
11 | c1ccc(COc2ccccc2NC2CCOCC2)nc1 | -16.72
12 | CC(=O)Nc1nc(C(=O)Nc2ccc(N3CCCCC3)nc2)cs1 | 7.498
13 | Cc1ccccc1CN(CCO)Cc1ncc[nH]1 | -0.936
14 | N#Cc1ccccc1CNC(C(=O)N1CCOCC1)c1ccccc1 (stereo not given) | -7.429
15 | Cc1nc2cc(-c3nccn3C)nn2c(N2CCCC(CO)C2)c1C (stereo not given) | 68.35
16 | CS(=O)(=O)NCc1ccc2c(c1)CCC2 | -9.378
17 | O=C(C1CCOCC1)N1CC[C@@H](O)[C@@H]1Cc1ccncc1 | 93.36
18 | N#Cc1cccc(OCCCN2CCN(C(=O)c3ccoc3)CC2)c1 | -11.27
19 | CCN(Cc1cc(-c2ccccn2)no1)C1CCS(=O)(=O)C1 (stereo not given) | -17.52
20 | Cc1ccc(C(=O)N2CC(C(N)=O)O[C@H](C)C2)c(F)c1 (stereo not given in full) | -9.152
21 | CN(Cc1ccco1)C(=O)CN1CCOC(Cn2cncn2)C1 (stereo not given) | 96.26
22 | O=C(c1ccoc1)N1CCC2(C1)CN(c1ncc(F)cn1)C2 | 0.03212
23 | CNS(=O)(=O)CCCN1CCN(C(C)c2cccnc2)CC1 (stereo not given) | 7.44
24 | Cc1cccc(CN2CCN(C(=O)c3cnc(C)[nH]c3=O)CC2)c1 | -2.506
25 | COC(=O)CCNC(=O)c1nnn(-c2ccc(F)cc2)c1C1CC1 | 1.406

Row | Compound | Percent Effect [%]
26 | CC(=O)NCC(=O)N(CCc1ccccc1)C1CCOC1 (stereo not given) | 3.358
27 | O=C(NC[C@H]1C[C@@H]2CN(C(=O)c3ccco3)C[C@@H]2O1)c1ccsc1 | 124.8
28 | COC(=O)NCC(=O)NCC(C)(C)c1cccc(C(F)(F)F)c1 | -0.4386
29 | CCNC(=O)c1ccnc(NCC2COc3cc(OC)ccc3C2)c1 (stereo not given) | -7.933
30 | Cc1noc(C2CCCCN2C(=O)NCc2ccco2)n1 (stereo not given) | 91.67
31 | CCCN(CCC)Cc1nnsc1Cl | -13.3
32 | Cc1nsc(N2CCN(C(=O)Nc3ccc4[nH]ccc4c3)CC2)n1 | 0.5995
33 | CC(=O)Nc1nc(CN2CCOC(Cn3cccn3)C2)cs1 (stereo not given) | 107.9
34 | CN(C)C(=O)[C@@H]1CCO[C@@H]2CCN(c3ncccn3)C[C@@H]21.O=C(O)C(F)(F)F | 0.2661
35 | Cc1ccc(NC2CCN(C(=O)Cc3cccc(F)c3)CC2)nn1 | 5.367
36 | O=c1cc(Cn2cncn2)nc2n1CCCN(Cc1ccco1)C2 | -4.032
37 | O=c1[nH]nc2c(S(=O)(=O)N3CCCC3)cccn12 | 132.4
38 | COc1cccc(CN2CC[C@H](c3nnc(-c4ccco4)o3)C2)c1 | 18.39
39 | Cc1nc(CN(C)c2nccc(N(C)C)n2)cs1 | -6.579
40 | Cc1nc2c(c(NC3CC3)n1)CCN(C(=O)CCO)CC2.O=C(O)C(F)(F)F | -1.283
41 | COCCC(=O)N1CCC2(CN(Cc3cccc(Cl)c3)C2)C1 | 20.7
42 | Clc1ccc(N2CCN(CCCN3CCCCC3)CC2)nc1 | -9.016
43 | COc1cccc2ccc(N3CCC(O)(c4ccc(C)cn4)CC3)nc12 | 110
44 | Cc1nccc(N2C[C@@H](CN3CCCC3)[C@@H](CO)C2)n1 | 109.4
45 | CC(NCCc1nccn1Cc1ccccc1)c1ccsc1 (stereo not given) | 1.494
46 | CN(CCS(C)(=O)=O)C1CCCN(Cc2noc(C3CC3)n2)C1 (stereo not given) | 107.2
47 | CN(CC(=O)N1CC(C)(C)[C@@](C)(O)C1)Cc1ccncc1 | -6.458
48 | CCc1n[nH]c(C2CN(C(=O)c3csnn3)CCO2)n1 (stereo not given) | 5.505
49 | CCc1ccc(C(=O)N2CCCC(c3noc(CC)n3)C2)o1 (stereo not given) | 3.526
50 | Cc1nc(COC[C@H]2CC[C@H]3[C@H](CCN3C(N)=O)O2)cs1 | -9.234

Row | Compound | Percent Effect [%]
51 | Cn1cc(CN2CC[C@H]3O[C@H](C(=O)NCc4ccco4)CC[C@H]32)cn1.O=C(O)C(F)(F)F | -21.14
52 | CCS(=O)(=O)N1CCC(c2nnc(C3CC3)o2)CC1 | -10.63
53 | O=C(NC1CC1)C1CCCN(c2cccc(C(F)(F)F)n2)C1 (stereo not given) | -13
54 | O=C(C1CCOC1)N1CCN(CC2CC2)c2ccccc21 (stereo not given) | 109.4
55 | Cc1ccccc1C(C(=O)N(C)CCc1cn[nH]c1)N(C)C (stereo not given) | 13.24
56 | CCc1nccn1C1CCCN(C(=O)c2ccc(-n3ccnc3)cc2)C1 (stereo not given) | 94.46
57 | O=c1cc(CN2C[C@H]3CC[C@@H]2CN(Cc2ccccc2)C3)[nH]c(=O)[nH]1 | 2.734
58 | O=C(c1ccc(Cl)o1)N1CCCC(c2cc(C(F)(F)F)[nH]n2)C1 (stereo not given) | -0.4503
59 | COc1ccc(C)cc1S(=O)(=O)NCCC(O)c1ccccc1 (stereo not given) | -7.148
60 | CCS(=O)(=O)N1CCCC(c2nc3ccccc3n2C(C)C)C1 (stereo not given) | -13.43
61 | CN(Cc1ccccc1)C(=O)CN1CCCC(Cn2cncn2)C1 (stereo not given) | 97.22
62 | O=C(CCc1nc(Cl)n[nH]1)N[C@H]1CC[C@H]1NC1Cc2ccccc2C1 | -20.04
63 | Cc1cc(C)c(C(=O)N(CCO)Cc2ccccc2F)c(=O)[nH]1 | -8.709
64 | COc1ccsc1C(=O)Nc1cc(CN2CCOCC2)ccc1C | -3.737
65 | O=C(c1ccno1)N1CCOC[C@H](Oc2ccc(C(F)(F)F)cc2)C1 | -17.29
66 | COc1ccc(Cl)cc1NCCC(=O)NCCNc1cnccn1 | 93.92
67 | Cc1cnc(C)c(N2C[C@H]3OC(=O)N(C4CCCC4)[C@H]3C2)n1 | 94.65
68 | CN1CCCN(c2nccc(-c3c[nH]nc3-c3ccncc3)n2)CC1 | 94.49
69 | CN(C)CC1(O)CCCN(Cc2cnc(-c3ccco3)nc2)CC1 (stereo not given) | 2.959
70 | O=C(NCC(O)c1cccc(F)c1)C1CCN(C(=O)C2CCC2)CC1 (stereo not given) | -0.7968
71 | Cc1nc(CC(=O)N2CCCC2c2nc(-c3ccccc3)no2)cs1 (stereo not given) | -0.9344
72 | CNc1cccc(C2CCCN(C(=O)c3cccnc3)C2)n1 (stereo not given) | 119.9
73 | NC1(C(=O)NCC2CCCN(Cc3cccc4nonc34)C2)CCC1 (stereo not given) | -1.452
74 | Cc1n[nH]cc1CNCC(c1cccc(F)c1)N(C)C (stereo not given) | -5.12
75 | CN(C)c1cc(CNCc2cccc3c2OCCO3)ccn1 | -14.59

Row | Compound | Percent Effect [%]
76 | COCC1CN(S(=O)(=O)c2ccc(C)cc2)Cc2c1cnn2C.O=C(O)C(F)(F)F (stereo not given) | 14.09
77 | CC(C)NC(=O)C[C@@H]1CCNC[C@@H]1Cc1cc(-c2ccccc2)on1 | 3.733
78 | Cc1cnn(CC(C)NCc2csc(-c3ccsc3)n2)c1 (stereo not given) | 2.803
79 | O=C(c1cccc(-c2ncc[nH]2)c1)N1CC[C@H](CO)[C@@H](O)C1 | -2.343
80 | O=C(NCCn1cccc1)C1CCN(C2CCCCC2)CC1 | 3.682
81 | COc1cccc(Nc2nc(N3CCCC3)nc3c2CNCC3)c1.Cl | 154.5
82 | O=C1CCC2(CCCN(C(=O)c3ccc[nH]3)C2)CN1Cc1cccnc1 (stereo not given) | -3.42
83 | Cc1nn(C)c(C)c1C1COCCN1C(=O)c1cnc(N)c(Cl)c1 (stereo not given) | 1.304
84 | CCn1ccnc1CN1C[C@@H](CN2CCCC2)[C@@H](CO)C1 | -1.438
85 | CCOCCC(=O)N1CCCN(c2ccccc2C)CC1 | 0.9002
86 | Cn1cccc1C(=O)N1CCCC1c1ccc(CN2CCOCC2)cn1 (stereo not given) | 73.28
87 | CCc1[nH]c2c(CNC(=O)C3CCS(=O)(=O)CC3)cc(C)cc2c1C | -6.161
88 | O=c1n(Cc2ccc(C(F)(F)F)cc2)nc2ncccn12 | 133.4
89 | O=C(CCc1ccc2c(c1)OCO2)N1CCCCC1Cn1cccn1 (stereo not given) | 137.4
90 | CSc1ccc(NCc2csc(C)n2)cc1F | 74.08
91 | CN(C)C(=O)c1cc(S(=O)(=O)N2CCCC2Cn2ccnc2)cn1C (stereo not given) | 11.52
92 | Cc1ccccc1C(=O)NCc1ccc(N2CCNC(=O)C2)cc1 | 3.423
93 | CC(CCSc1ccccc1)N1CCN(C(=O)c2cccs2)CC1 (stereo not given) | 0.564
94 | Cc1ccc(NS(=O)(=O)c2cc(C(=O)O)oc2C)c(Br)c1 | 0.9383
95 | Cc1cc(C2CCCN(CCc3ccc4c(c3)CCO4)C2)n[nH]1 (stereo not given) | 104
96 | O=C(NC1(c2nnn(Cc3ccncc3)n2)CCCC1)c1ccccc1 | -7.35
97 | COc1cccc(N2CCN(CCC(=O)NC3CCCCC3)CC2)c1 | 105.3
98 | O=C(NCC1(N2CCOCC2)CCSC1)Nc1ccncc1 (stereo not given) | -3.46
99 | Cc1ccc(-c2nc(C3CCN(C(=O)c4cnn(C)c4)CC3)no2)cn1 | 103.5
100 | O=C(CN1CC(c2nc(C3CC3)no2)C1)NCC1CCCO1.O=C(O)C(=O)O (stereo not given) | 11.2
